Source: ChEMBL document CHEMBL1157539, “Thousands of chemical starting points for antimalarial lead identification” (Nature, 2010)
Values joined by “and” are separate entries in the source; they are usually repeats but may differ in a detail not shown here. Identical values can stand only once.

Experiments:
Format in all cases: functional
Plasmodium falciparum [1] = assay: GSK_TCMDC: Inhibition of Plasmodium falciparum 3D7 in whole red blood cells, using parasite LDH activity as an index of growth. Test compounds present at 2uM
Plasmodium falciparum [2] = assay: GSK_TCMDC: Inhibition of Plasmodium falciparum Dd2 in whole red blood cells, using parasite LDH activity as an index of growth. Test compounds present at 2uM
HepG2 = assay: GSK_TCMDC: Percent inhibition of human HepG2 cell line. Test compounds present at 10uM.

| SMILES | Inhibition (Plasmodium falciparum [1]) | Inhibition (Plasmodium falciparum [2]) | Inhibition (HepG2) |
| --- | --- | --- | --- |
| C[C@H](NC(=O)c1cc(-c2ccc(C(C)(C)C)cc2)no1)C(=O)O.C[C@H](NC(=O)c1conc1-c1ccc(C(C)(C)C)cc1)C(=O)O | 91% | 97% | 31% |
| Cc1noc(-c2ccccc2)c1NC(=O)NC1CCN(CCCCCNC(=O)/C=C/c2ccc(Cl)c(Cl)c2)CC1 | 93% | 0% | 0% |
| COc1cccc(C2CCN(CCN3CCC(NC(=O)c4ccc(-c5ccc(C#N)cc5)cc4)CC3)CC2)c1 | 98% | 47% | 28% |
| CC(C)c1ncc(-c2ccncc2)c(C2CCC(CNC(=O)c3ccncc3)CC2)n1 (stereo unspecified) | 85% | 49% | 0% |
| COc1ccc(CN2CCC2=O)c(OC)c1 | 98% | 96% | 0% |
| CC[C@@H]([C@@H](Cc1cc2ccccc2s1)C(=O)N[C@@H](CCCCNC(=O)OCc1ccccc1)C(=O)Nc1ccccn1)N(O)C=O | 96% | 70% | 36% |
| CC(C)C(=O)NC(c1ccc(N(C)C)cc1)c1cc(Cl)c2cccnc2c1O (stereo unspecified) | 87% | 64% | 61% |
| CCCCNc1nccc2ccc(-c3ccncc3)cc12 | 93% | 1% | 6% |
| COc1ccc2nccc([C@@H](O)CN3CCC(NCc4ccc5c(n4)NCCC5)CC3)c2c1 | 100% | 39% | 21% |
| Cc1ccc(Oc2ncccc2C(=O)Nc2cccc3cccnc23)c(C)c1 | 99% | 76% | 0% |
| Fc1ccccc1COc1ccc(Nc2ncnc3ccc(I)cc23)cc1Cl | 90% | 37% | 17% |
| CCOC(=O)C1CCN(CCOc2cc(NC(=O)/C=C/c3ccccc3Cl)ccc2Br)CC1.O=C(O)C(=O)O | 87% | 29% | 6% |
| Cc1cccn2c(=O)c3cc(C(=O)NCCN4CCOCC4)c(=N)n(CCc4ccccc4)c3nc12 | 100% | 85% | 13% |
| O=C(NCCCCCN1CCC(c2c[nH]c3ccccc23)CC1)Nc1ccc(I)c(Cl)c1 | 99% | 5% | 88% |
| O=C(NCCCCN1CCC(c2ccc3c(c2OCC2COCO2)CCCC3)CC1)c1ccc(-c2ccc(C(F)(F)F)cc2)cc1 (stereo unspecified) | 99% | 45% | 91% |
| CCNc1cc(C(=O)N[C@@H](Cc2ccccc2)[C@H](O)CNCc2cccc(-c3cncnc3)c2)cc(N2CCCC2=O)c1.O=C(O)C(F)(F)F | 97% | 96% | 5% |
| Cn1c(CN2CCC(N3CCc4cc(NC(=O)c5ccco5)ccc43)C2)cc2ccccc21 (stereo unspecified) | 91% | 92% | 0% |
| COc1cc(C=NNc2ccnc3cc(Cl)ccc23)ccc1O | 100% | 100% | 15% |
| CN(CCN)Cc1cccc(-c2ccc(-c3nc4cc(C(F)(F)F)ccc4[nH]3)s2)c1.O=C(O)C(F)(F)F | 100% | 92% | 27% |
| CNC(=O)c1cc(F)c(F)cc1Nc1nc(Nc2cccc(CS(C)(=O)=O)c2)ncc1Cl.O=CO | 91% | 90% | 52% |
| Oc1c(C(Nc2ccccn2)c2ccc(Cl)cc2Cl)ccc2cccnc12 (stereo unspecified) | 88% | 60% | 42% |

| SMILES | Inhibition (Plasmodium falciparum [1]) | Inhibition (Plasmodium falciparum [2]) | Inhibition (HepG2) |
| --- | --- | --- | --- |
| O=C(Nc1ccc2ccccc2c1)N(CCCn1ccnc1)Cc1csc(-c2ccc(CNCc3ccccc3)cc2)n1.O=C(O)C(F)(F)F | 99% | 53% | 10% |
| CNc1ccc(CNCc2cccc(-c3ccc(-c4nc5cccc(C)c5[nH]4)s3)c2)cc1.O=C(O)C(F)(F)F | 100% | 88% | 23% |
| O=C(/C=C/c1ccc(Cl)c(Cl)c1)NCCCCCN1CCC(c2c[nH]c3ccccc23)C(O)C1 (stereo unspecified) | 96% and 99% | 9% and 0% | 34% and 12% |
| O=C(/C=C/c1ccc(Cl)c(Cl)c1)NCCCCCN1CCC(NC(=O)c2ccc(F)c(F)c2)CC1 | 99% | 20% | 36% |
| C=C(C)CSc1nc2c(c(=O)n1Cc1ccco1)C1(CCCCC1)Cc1ccccc1-2 | 97% | 68% | 2% |
| CC(C)(C)Oc1ccc(CC2NC3(C(=O)N(Cc4ccc(C(C)(C)C)cc4)c4ccccc43)C3C(=O)N(c4ccc(Br)cc4)C(=O)C23)cc1 (stereo unspecified) | 94% | 94% | 24% |
| Br.CC1(C)NC(N)=NC(=N)N1OCCCCOc1ccc(Cl)cc1C1CCCCC1 | 93% | 97% | 56% |
| Cl.O=C(Nc1ccccc1Br)N[C@@H]1CCN(c2ccnc3ccccc23)C1 | 91% | 90% | 25% |
| CC(C)C[C@H](Nc1ccnc(NCC2CCCCC2)n1)C(=O)NCCc1ccccc1.O=C(O)C(F)(F)F | 88% | 66% | 10% |
| O=c1ccc(-c2nc3cc(Cl)c(Cl)cc3n2Cc2ccc(Cl)cc2Cl)c[nH]1 | 88% | 67% | 0% |
| CS(=O)(=O)c1ccccc1CNC(=O)c1ccc(-c2cccc(-c3nc4cc(C(F)(F)F)ccc4[nH]3)c2)cc1 | 91% | 4% | 36% |
| CC(=O)Nc1ccc(C(=O)Nc2cccc(-c3cccc(-c4nc5ccccc5[nH]4)c3)c2)cn1 | 100% | 100% | 3% |
| COc1ccc2ncc(F)c([C@H](O)CN3CCC(NCc4ccc5c(c4)OCCO5)CC3)c2c1.Cl | 100% | 99% | 1% |
| Cc1cccc(-c2cc3cc(Nc4ccnc5cc(-c6nccs6)ccc45)ccc3[nH]2)c1.Cl | 100% | 100% | 0% |
| CCOC(=O)c1ccc(NC(=O)Nc2ccc(Cn3ncc(N4CCCNCC4)c(Cl)c3=O)cc2)cc1.O=C(O)C(F)(F)F | 88% | 58% | 2% |
| Cc1cc(NC(=O)Nc2ccc(C(C)(C)C)cc2)c2ccccc2n1 | 100% | 57% | 0% |
| O=S(=O)(c1cccc2cccnc12)N1CCN(C2CCCCC2)CC1 | 96% | 10% | 15% |
| Nc1ncc(-c2ccc(F)cc2)cc1-c1nc2ccc(Cl)cc2[nH]1 | 99% | 44% | 45% |
| COc1ccc(NC(=O)CCNc2cc(C)nc(NCc3ccccc3C)n2)cc1.O=C(O)C(F)(F)F | 94% | 61% | 7% |
| NCCO.O=C(Nc1ccc([N+](=O)[O-])cc1Cl)c1cc(Br)cc(Cc2ccccc2)c1O | 84% | 96% | 75% |
| O=C(/C=C/c1ccc(Cl)c(Cl)c1)N1CCN(C(=O)Nc2cccc(C(F)(F)F)c2)CC1 | 99% | 100% | 53% |

| SMILES | Inhibition (Plasmodium falciparum [1]) | Inhibition (Plasmodium falciparum [2]) | Inhibition (HepG2) |
| --- | --- | --- | --- |
| N=C(N)Nc1ccc(C(=O)O)c(O)c1 | 94% | 1% | 0% |
| CCN(CC)CCCCNc1cc(-c2[nH]c(C(C)(C)C)nc2-c2ccc3cc(OC)ccc3c2)ccn1.O=C(O)C(F)(F)F | 85% | 76% | 23% |
| Cc1c(-c2cccc(CNCCc3ccc(Cl)cc3)c2)cnc(N)c1C.Cl | 87% | 30% | 9% |
| CN(c1ccc(C(=O)N[C@@H](CCC(=O)O)C(=O)O)cc1)S(=O)(=O)c1ccc2nc(N)[nH]c(=O)c2c1 | 97% | 3% | 16% |
| N=C(N)NCCN(Cc1ccccc1)c1ccccc1 | 100% | 98% | 8% |
| Cc1cccc2nc(-c3ccc(-c4cccc(NC(=O)NCc5cccc(F)c5)c4)s3)[nH]c12 | 88% | 8% | 24% |
| Cc1cc(N2CC=CCC2)nc(NC(=N)Nc2ccc(Br)cc2)n1 | 98% | 41% | 10% |
| CCN(CCCN1CCCCC1)c1cc(C)nc(Nc2ccc(C)cc2)n1.O=C(O)C(F)(F)F | 100% | 10% | 17% |
| Cc1cc(=NN=Cc2ccc(F)cc2)c2ccc(F)cc2[nH]1 | 99% | 30% | 0% |
| CCN(CC)CCNc1ccnc2[nH]c3ccc(C)cc3c12 | 100% | 81% | 9% |
| N#Cc1c(N)n(CCc2ccc(F)cc2)c2nc3ccccc3nc12 | 92% | 36% | 8% |
| CCCCCN1CCN(Cc2cccc(NC(=O)c3ccc(Cl)c(Cl)c3)c2)CC1.O=C(O)C(F)(F)F | 90% | 33% | 24% |
| CS(=O)(=O)c1cc2c(Nc3ccc(N4CCOCC4)cc3)c(C(N)=O)cnc2cc1Br.Cl | 100% | 89% | 0% |
| COc1ccc(-c2cc(-c3nc4cc(CN)ccc4[nH]3)c(=O)n(C)c2)cc1OC | 85% | 56% | 0% |
| CCOC(=O)C(NC(=O)c1ccc([N+](=O)[O-])o1)C(C)C (stereo unspecified) | 87% | 8% | 0% |
| CCCCCCNC(=O)C1Cc2c([nH]c3ccc(C)cc23)C2(CCN(Cc3ccccc3)CC2)N1 (stereo unspecified) | 84% | 25% | 25% |
| COc1ccc(NC(=O)CSc2nc(-c3ccccc3Cl)ns2)cc1OC | 97% | 63% | 0% |
| Cc1[nH]c2ccccc2c1C(=O)C(C)Sc1nnc(-c2ccccc2Br)[nH]1 (stereo unspecified) | 100% | 100% | 0% |
| COc1ccc(-c2cnc3ccc(NCc4ccc(S(N)(=O)=O)cc4)nn23)cc1 | 96% | 99% | 19% |
| Fc1ccc2[nH]ccc(=NN=CC=Cc3ccccc3)c2c1 | 96% | 77% | 29% |
